Calpain2 inh = inhibitors of pig calpain II, primary screen, biochemical, fluorogenic peptide substrate, 1536-well; 0.37% of 220,000 active; purified calpain II, 30 min; inhibition, % at 16 µM;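 active = inhibition above about 50%, limit read from the data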
aDG glyco up = activators of alpha-DG glycosylation, primary screen, uHTS, Pro5-aDG cells, AlphaScreen | alpha-DG glycosylation AlphaScreen (IIH6); 0% Pro5, 100% B10-LARGE cell signal | activation, % at 10 µM | 0.22% of 360,000 active | AID 624168, 2012;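 active = activation of at least 8% versus controls, or a plate z-score of at least 8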;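 note: Pro5 are CHO cells carrying HIG-tagged alpha-DG that lacks glycosylation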
beta cell repl = inducers of MIN6 beta-cell proliferation, primary screen, ATP luminescence, uHTS; MIN6 cells proliferation, ATPlite luminescence, 48 h; cells starved in 0.2% serum; 100% = growth in 10% serum; proliferation, % at 10 µM; 0.29% of 330,000 active;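 active = compounds whose signal lies at least 3.5 SD above the mean of all wells on their plate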;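 note: 0% = DMSO-treated cells in low-serum medium and 100% = 10% serum control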
FAS TE block = FAS thioesterase domain inhibitors, primary screen, biochemical, fluorescence intensity, uHTS; 0.67% of 360,000 active; Fatty acid synthase (Homo sapiens), P49327; recombinant FAS-TE, OMFH fluorogenic substrate, fluorescence endpoint; AID 602261, 2012; inhibition, % at 15 µM;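 active = compounds whose normalised, plate-corrected inhibition of enzyme fluorescence in the single-dose primary screen is 50% or more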;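 note: 0% = DMSO with enzyme and 100% = substrate without enzyme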
TAG inh = inhibitors of triacylglycerol accumulation, primary screen, cell-based, uHTS, fluorescence, H9c2. H9c2 cells, Nile Red lipid (TAG) fluorescence; cells loaded with 200 µM oleic acid. AID 651582, 2012. inhibition, % at 12.5 µM. 0.66% of 230,000 active;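 active = pattern-corrected inhibition of lipid staining of at least 50% with the nuclear-stain viability signal not falling by more than 50%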;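 note: 0% = DMSO wells and 100% = triacsin C control wells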
H9c2 protect = cardioprotection against H2O2-induced cell death, primary screen, uHTS, H9c2 cells, ATPLite luminescence | H9c2 cardiomyocytes, H2O2 injury protection, 2 h | protection from H2O2 cell death, % at 20 µM | 0.63% of 360,000 active | AID 588492, 2011;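 active = compounds giving at least 50% protection of heart cells from peroxide-induced death in the single-dose screen, raw or plate-pattern-corrected value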;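 note: 0% = DMSO wells with peroxide and 100% = DMSO wells without peroxide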
* hit, by the source's call; i = inactive; . = no result given. A selection: hits, their analogues and other compounds. The true share with any hit is near 2.3%.

SMILES	Calpain2 inh	aDG glyco up	beta cell repl	FAS TE block	TAG inh	H9c2 protect
CC(C)(O)C(=O)NN(Cc1ccccc1)c1ccccc1	3	1	0	0	0	7
O=C(NNC(=O)c1cccnc1SCc1cccc([N+](=O)[O-])c1)c1ccc(F)cc1	5	0	0	22	.	2
CC(C)(C)c1ccc(CNc2ccc([N+](=O)[O-])cn2)cc1	79*	0	.	-96	.	-14
Cc1cccc(C)c1NC(=O)C(c1ccncc1)n1c(=O)c(-c2cc3ccccc3[nH]2)nc2ccccc21 (centres undefined)	.	1	.	.	.	.
CC(C)C[C@H]1CN(CCCC[C@H]2CNC(=O)C(=O)N2Cc2ccccc2)C(=O)C(=O)N1Cc1ccccc1	.	0	.	-8	.	.
COc1cc(Br)cc(C=Nc2cccc(C(F)(F)F)c2)c1O	12	0	.	-6	6	53*
CC1CCC(C(C)C)C(OC(=O)Cn2c(-c3ccc(Cl)cc3)[n+](C)c3ccccc32)C1 (centres undefined)	-16	0	-6	3	99	-16
COc1ccc(-c2cc(C(=O)NC(Cc3cc4ccccc4[nH]3)C(=O)O)c(C)o2)cc1OC (centres undefined)	52*	0	-1	-7	3	4
CN(C)Cc1ccc(-c2nc3cccc4c3n2CCNC4=O)cc1	.	0	2	-20	-18	53*
O=C(CN1C(=O)NC(c2ccccc2)(c2ccccc2)C1=O)NCc1ccc(F)cc1	.	0	-6	24	2	-6
N#C/C(=C\c1ccc(O)c(O)c1)C(=O)c1ccc(O)c(O)c1	.	0	-4	-2	15	64*
Cc1ccc(-c2n[nH]c(=O)c3ccccc23)cc1S(=O)(=O)N(C)CCO	13	0	-1	-7	-3	35
CCOC(=O)C1CCN(C(=O)COC(=O)c2c(C)c(CC)nc3ccccc23)CC1	.	0	4	-2	4	6
CCOc1ccc(C(C)=O)cc1COc1cccnc1[N+](=O)[O-]	.	0	-2	-2	.	6
CC(C)(C)c1ccc(CC(=O)N2CCC2(C)C(=O)NCc2cccs2)cc1 (centres undefined)	.	0	.	5	-12	-5
CCc1ccc2[nH]c(=O)c(C3C(C#N)=C(N)Oc4c3ccc3cccnc43)cc2c1 (centres undefined)	-321	0	-6	20	-27	64*
COCCn1c(SCC(=O)NC2CCCC2)nc2c(c1=O)SCC2	.	0	0	-8	.	-2
Cc1ccc(NC(=O)c2cc(S(=O)(=O)N3CCCCC3)ccc2N2CCOCC2)c(C)c1	.	0	.	-3	2	2
N#Cc1ccc(-c2cccs2)nc1SCc1cccnc1	-39	0	-3	20	53*	0
COc1ccc(C(C)=O)cc1COC(=O)Cc1n[nH]c(=O)c2ccccc12	2	0	0	-5	6	72*
c1coc(-c2nnc3sc(Cc4cccs4)nn23)c1	-11	0	-3	-3	.	65*
Nc1nc2c(ncn2[C@@H]2O[C@H](CNC(=O)[C@H](N)C3CCCCC3)[C@@H](O)[C@H]2O)c(=O)[nH]1	.	0	.	-4	.	3
Oc1c(Cl)cc(Cl)cc1C(C#Cc1ccccc1)N1CCOCC1 (centres undefined)	53*	0	-6	21	3	-2
COc1ccc(CNC(=O)CN(Cc2ccccc2)C(=O)CCC(=O)Nc2ccccn2)cc1	.	0	0	4	.	16
Cc1ccc(C(c2cc(Cl)c3cccnc3c2O)N2CCN(C)CC2)cc1 (centres undefined)	.	0	0	-3	.	26
SMILES	Calpain2 inh	aDG glyco up	beta cell repl	FAS TE block	TAG inh	H9c2 protect
CN(C(=O)COC(=O)c1ccc([N+](=O)[O-])cc1)c1ccccc1	18	0	-2	6	-9	-5
O=C(NCc1ccccc1Cl)c1ccc2nc([C@H]3C[C@H](O)[C@@H](CO)O3)[nH]c2c1	.	0	.	-7	-11	-2
CCn1c2ccccc2c2nc3cc(OC)c(OC)cc3nc21	-207	3	-1	3	25	51*
CCOC(=O)COc1ccc2c3c(c(=O)oc2c1)CCCC3	.	0	-2	3	12	55*
Oc1c(C(c2ccccc2Cl)N2CCCC2)ccc2cccnc12 (centres undefined)	29	0	-7	11	62*	10
CN(C)c1cccc(NC(=O)C2(C)Cc3c(-c4cccnc4)ccnc3O2)c1 (centres undefined)	.	0	.	-5	10	2
COc1cccc(/C=N/NC(=O)c2c(C)nc3ccc(Br)cn23)c1O	-150	2	-6	14	.	58*
C[C@@H]1CCCCCCCCC(=O)OCCN(C(=O)OC(C)(C)C)[C@H](C)CCCCCCCCC(=O)OCCN(C(=O)OC(C)(C)C)[C@H](C)CCCCCCCCC(=O)OCCN1C(=O)OC(C)(C)C	.	.	-3	.	.	.
COc1ccc(Cn2c(SCc3cc(C)ccc3C)nc3cc(OC)c(OC)cc3c2=N)cc1	-16	-1	-6	38	112*	-18
COc1cccc(/C=N/NC(=O)c2nnn(-c3nonc3N)c2C(C)C)c1	.	0	-3	1	.	6
Cc1ccc2nc(N(CCCN(C)C)C(=O)c3cc(-c4cccs4)nc4ccccc34)sc2c1	.	0	-7	20	54*	-14
COC(=O)c1ccc2nc(NC(=O)C(C)(C)C)sc2c1	91*	0	-6	-8	19	-15
COc1ccccc1C(=O)Nc1nc(-c2ccc3c(c2)OCCO3)cs1	10	0	0	21	3	64*
CCOc1ccc(CC(=O)Nc2c(C(=O)Nc3ccccc3)oc3ccccc23)cc1OCC	-41	0	0	2	46	14
COC(=O)CC(NS(=O)(=O)c1cccs1)c1cccc2ccccc12 (centres undefined)	60*	0	1	0	-5	3
Cc1ccc2nsnc2c1S(=O)(=O)N(Cc1ccco1)Cc1cc2ccc(C)c(C)c2[nH]c1=O	-134	0	.	0	25	27
OCCCNC(=S)Nc1ccc2nccnc2c1	-24	0	0	3	28	13
COc1ccc2o/c(=N/NC(=O)c3cccs3)c(C(N)=O)cc2c1	-17	0	-1	-8	2	54*
Cc1ccc(C)c(CN2CCC(CNC(=O)CCc3nnc4ccc(N5CCC(C)CC5)nn34)CC2)c1	.	0	0	-2	.	1
CN1C(=O)[C@@](O)(CC(=O)c2ccccc2)c2cc(Br)ccc21	.	1	.	.	.	.
CCCCNC(=S)NCc1ccc2[nH]c3c(c2c1)CCCC3	63*	0	-6	8	0	-18
